An excerpt weighted towards active compounds, which were near 1.3% of everything screened.
sEH act – soluble epoxide hydrolase (human) activation; activation, % at 2 µM; purified human sEH enzymatic activity, activator screen; P34913; 0.04% of 91,000 active; AID 717; in the data active = activation above about 37%
BAP1 inh – blocks human BAP1 ubiquitin-AMC hydrolysis. Q92560. recombinant BAP1, Ub-AMC hydrolysis fluorescence kinetic; active compounds read low. calls only at 20 µM. 0.48% of 72,000 active;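 active = activity remaining at or below 50% of control, provided the compound also passes the data quality filters; inactive = the rest, including low values that fail the filters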;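 also: 100% = DMSO wells rate and 0% = substrate alone blank rate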
sEH inhibitor – blocks human soluble epoxide hydrolase activity | AID 707 | P34913 | inhibition, % at 2 µM | 0.34% of 91,000 active | recombinant human sEH enzymatic activity assay; in the data active = inhibition above about 80%
PLAP activator – activators of human placental alkaline phosphatase; purified PLAP enzyme, luminescent substrate read-out; active compounds read high; activation fold at 20 µM; AID 696; 1.2% of 96,000 active; P05187; in the data active = activation fold above about 2
BAP1 inh conf – confirmation of human BAP1 enzyme inhibitors; 8% of 310 active; purified BAP1, Ub-ethyl ester hydrolysis, HPLC; active compounds read low; shares compounds with BAP1 inh; % of control activity, % at 20 µM;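 active = percent of control activity at or below 60%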
* hit, by the source's call; i = inactive; · = no result shown; + = active, no number.

SMILES	sEH act	BAP1 inh	sEH inhibitor	PLAP activator	others
CC12CCC(O)CC1CCC1C2CCC2(C)C(OC(=O)c3ccccc3)CCC12 (centres undefined)	·	i	·	·
NC(Cc1cc(O)c(O)cc1O)C(=O)O (centres undefined)	·	+	·	·
CC(=Nc1ccc2c(c1)CCC2)c1c(O)n(C2CCCCC2)c(=O)[nH]c1=O	-1.9	·	-0.5	0.9
Oc1ccc(/C=N/NP(=S)(c2ccccc2)c2ccccc2)c(O)c1O	-9.6	·	9.3	2.4*
c1ccc2cc3ncccc3cc2c1	·	i	·	·
O=C(Nc1ccc(Br)cc1C(=O)c1ccccc1Cl)c1ccc(N2C(=O)CCC2=O)cc1	·	i	·	·
CCn1nc(-c2cccs2)nc2c(=O)n(C)c(=O)nc1-2	·	+	·	0.9	BAP1 inh conf=93.5
CCC(=NCCCn1ccnc1)c1c(O)n(Cc2ccccc2)c(=O)[nH]c1=O	15.5	·	-14.9	2.1*
Oc1c(Br)cc(Br)cc1CN1CCN(Cc2ccccc2)CC1	-22.6	·	21.1	2*
CCOC(=O)c1cc(C)n(CCc2cnc[nH]2)c1C	·	i	·	2.4*
N[C@@H](CCl)C(=O)O	·	i	·	·
CCOc1ccc(C(=O)Nc2ccc(Cl)cc2C(=O)c2ccccc2)cc1	·	i	·	·
CCN1CCN(Cc2cc(Br)cc(OC)c2O)CC1	0.1	i	2.8	1.1
CCCCn1c(=O)c(C(=O)Nc2nc3ccccc3[nH]2)c(O)c2ccccc21	·	+	·	0.9
CCC(=Nc1ccc2c(c1)CCC2)c1c(O)n(C2CCCCC2)c(=O)[nH]c1=O	2.6	+	-4.8	0.8	BAP1 inh conf=83.7
CCN(CC)S(=O)(=O)c1ccc(Cl)c(C(=O)Oc2cccc3cccnc23)c1	·	i	·	·

Screening data (PubChem)
